Screening data deposited in PubChem BioAssay by National Center for Advancing Translational Sciences (NCATS).
IL-1B inflam inh – qHTS for Inhibitors of Inflammasome Signaling: IL-1-beta AlphaLISA Primary Screen; THP-1 LPS/ATP IL-1B secretion, AlphaLISA, 16 h; stronger effect = lower value; activity change, % at 57.5 µM; actives 4.7% (n = 360,000); AID 743279, 2014; in the data active = activity change below about -50%; inconclusive = mostly about -30% to -49%
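Secreted IL-1B measured by AlphaLISA bead assay after 16 h compound exposure of THP-1 cells; compounds (final up to 57.5 uM) added 1 h before LPS (250 ng/mL) and ATP (1.25 mM) stimulation; lower signal means less secretion.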
HT1080-NT tox – qHTS for induction of synthetic lethality in tumor cells producing 2HG: qHTS for the HT-1080-NT fibrosarcoma cell line. actives 1.6% (n = 360,000). HT-1080-NT fibrosarcoma viability, CellTiter-Glo ATP luminescence, 48 h. Potency, µM (doses to about 46.1 µM), for inactives: top-dose activity, negative = less viability, usual class: cytotoxic;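 also: NT is the 2HG producing partner of a matched IDH1 knockdown line; potency is read from the fitted curve at half-maximal effect; 0% = DMSO-treated cells and -100% = media-only wells without cells; nearly all actives have a fitted effect of over 55% in size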
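HT-1080-NT fibrosarcoma cells (2HG-overproducing), 750 cells/well in RPMI with 5% FBS, dosed after 2 h and incubated 48 h at 37C. CellTiter-Glo luminescence normalized to DMSO and no-cell wells; concentration-response curves fitted and classed.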
TDP1 cell noCPT – qHTS for Inhibitors of human tyrosyl-DNA phosphodiesterase 1 (TDP1): qHTS in cells in absence of CPT. actives 15% (n = 420,000). AID 686978, 2013. DT40 Tdp1-/- hTDP1 cells, no CPT, ATP luminescence, 48 h. Potency, µM (highest dose often 46.2 µM), inactives show top-dose activity change, negative = growth inhibition, actives largely listed as inhibitors; also: potency is read from the fitted curve at half-maximal effect; nearly all actives have a fitted effect of over 55% in size
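Camptothecin absent (DMSO only). Human TDP1-complemented DT40 knockout cells, 400 cells/well, 37 °C for minimum 48 hr; ATP measured via CellTiter-Glo, 30 min dark incubation, luminescence.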
ELG1 DNA repair – qHTS screen for small molecules that inhibit ELG1-dependent DNA repair in human embryonic kidney (HEK293T) cells expressing luciferase-tagged ELG1. HEK293T ELG1-luciferase reporter, luminescence, 16 h; DNA damage induced by 5-fluorouridine. Potency, µM (titrated, usually from 46.1 µM), without a hit: at the top dose activity change, negative = inhibition, actives largely listed as inhibitors. actives 2.3% (n = 330,000). AID 504467, 2011; also: potency is read from the fitted curve at half-maximal effect; nearly all actives have a fitted effect of over 55% in size
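Overnight (16 hr) co-exposure of 2,000 cells/well to 5-fluorouridine and compound at 37 °C preceded detection. Luciferase was quantified via ONE-Glo luminescence; loss of signal denotes inhibition.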
HT1080 IDH1KD tx – qHTS for induction of synthetic lethality in tumor cells producing 2HG: qHTS for the HT-1080-IDH1KD cell line; HT-1080 IDH1 knockdown viability, ATP luminescence, 48 h; actives 2% (n = 360,000); Potency, µM (highest dose often 46.1 µM), without a hit: at the top dose activity, negative = toxicity, hits mostly cytotoxic; AID 686971, 2013;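 also: potency is read from the fitted curve at half-maximal effect; 0% = DMSO wells and -100% = cell-free medium wells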
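HT-1080-IDH1KD cells (IDH1 knocked down), 750/well in RPMI with 5% FBS, treated with compound 48 h at 37 degrees C. Viability by CellTiter-Glo luminescence, normalised to DMSO and no-cell wells; concentration-response curves classed.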
TDP1 cell CPT – qHTS for Inhibitors of human tyrosyl-DNA phosphodiesterase 1 (TDP1): qHTS in cells in presence of CPT; AID 686979, 2013; actives 12% (n = 420,000); chicken DT40 Tdp1-/-;hTDP1 cells + 20 nM CPT, ATP luminescence, 48 h; Potency, µM (series often up to 46.2 µM), for the others: at the highest dose activity change, negative = growth inhibition, hits mostly inhibitors; also: potency is read from the fitted curve at half-maximal effect; nearly all actives have a fitted effect of over 55% in size
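Chicken DT40 Tdp1-/- cells complemented with human TDP1, 400 cells/well, exposed to compounds plus 20 nM camptothecin for at least 48 h at 37 C; viability read as ATP content by CellTiter-Glo luminescence.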
Numbers without * were called inactive. Compounds with a hit are over-represented: about 19% of the library has one in this group of screens. Unless noted, calls follow the shape of the dose curve; as a rule, active = well fitted curve in the direction sought with a large enough effect; inconclusive = small, poorly fitted or top-dose-only effect, or another doubt; inactive = no such curve, though single readings can be large; an effect the other way counts as inactive or inconclusive. Unless noted, % is scaled to controls: 0 for no effect and ±100 for the full control effect.

How did O=C(CCNC(=O)Cn1ccc2ccccc2c1=O)NCCN1CCN(c2cccc(Cl)c2)CC1 do in these assays?
IL-1B inflam inh: -17; HT1080-NT tox: -11%; TDP1 cell noCPT: inconclusive; ELG1 DNA repair: inconclusive; HT1080 IDH1KD tx: -8%; TDP1 cell CPT: -27%

How did O=C(c1cc([N+](=O)[O-])ccc1N1CCOCC1)N1CCCCC1 do in these assays?
IL-1B inflam inh: 9; HT1080-NT tox: 11%; TDP1 cell noCPT: 1%; ELG1 DNA repair: 0%; HT1080 IDH1KD tx: 10%; TDP1 cell CPT: 0%

Results for CC(=O)Oc1ccc2c(c1C(C)C)CCC1C(C)(C)CCC[C@@]21C (stereo partly drawn) ?
TDP1 cell noCPT: -2%; TDP1 cell CPT: -24%

What do the screens show for `Cc1cc(Cl)n2nc(C)c(-c3ccc(Cl)cc3)c2n1`?
IL-1B inflam inh: -99*; HT1080-NT tox: inconclusive; TDP1 cell noCPT: inconclusive; ELG1 DNA repair: 1%; HT1080 IDH1KD tx: 18µM*; TDP1 cell CPT: inconclusive

What do the screens show for `ON=C1c2ccccc2-c2ccc(F)cc21`?
IL-1B inflam inh: -12; HT1080-NT tox: 1%; TDP1 cell noCPT: 18µM*; HT1080 IDH1KD tx: -1%; TDP1 cell CPT: inconclusive

What do the screens show for `O=C(NCCc1ccc(Cl)cc1)c1cnc2sc(N3CCCC3)nn2c1=O`?
TDP1 cell noCPT: 4.1µM*; TDP1 cell CPT: 6.5µM*

How did Cc1cc2ccccn2c1C(=O)c1ccc(C#N)cc1 do in these assays?
IL-1B inflam inh: -28; HT1080-NT tox: 11%; TDP1 cell noCPT: 23µM*; ELG1 DNA repair: -15%; HT1080 IDH1KD tx: 16%; TDP1 cell CPT: inconclusive

How did Nn1c(-c2ccccc2)cc(-c2ccccc2)cc1=O do in these assays?
IL-1B inflam inh: -7; HT1080-NT tox: 1%; TDP1 cell noCPT: -12%; ELG1 DNA repair: inconclusive; HT1080 IDH1KD tx: 0%; TDP1 cell CPT: -17%

How did COc1ccc(CCNC(=O)CSCc2nc(-c3cccc(C)c3)oc2C)cc1OC do in these assays?
TDP1 cell noCPT: inconclusive; TDP1 cell CPT: 21µM*

Results for O=C(NC1=NCCS1)c1cc(-c2ccc(-c3ccccc3)cc2)nc2ccccc12 ?
IL-1B inflam inh: -11; HT1080-NT tox: -8%; TDP1 cell noCPT: inconclusive; ELG1 DNA repair: inconclusive; HT1080 IDH1KD tx: -24%; TDP1 cell CPT: inconclusive

How did Cc1ccc2nc(-c3ccncc3)c(Nc3ccccc3)n2c1 do in these assays?
IL-1B inflam inh: -9; HT1080-NT tox: 2%; TDP1 cell noCPT: inconclusive; ELG1 DNA repair: 11%; HT1080 IDH1KD tx: -2%; TDP1 cell CPT: inconclusive

Results for Cc1ccc2[nH]c(CSc3ccccc3)cc(=O)c2c1 ?
IL-1B inflam inh: 10; HT1080-NT tox: -14%; TDP1 cell noCPT: 16µM*; ELG1 DNA repair: 4%; HT1080 IDH1KD tx: -7%; TDP1 cell CPT: 18µM*

What do the screens show for `O=C(N/N=C1\CC(c2ccccc2)Oc2ccccc21)c1cccnc1` (stereo not drawn)?
IL-1B inflam inh: 67; HT1080-NT tox: inconclusive; TDP1 cell noCPT: 21µM*; ELG1 DNA repair: inconclusive; HT1080 IDH1KD tx: 12µM*; TDP1 cell CPT: inconclusive

How did CCOC(=O)c1[nH]c(C)c(C(=O)OCC)c1C do in these assays?
IL-1B inflam inh: -24; HT1080-NT tox: 7%; TDP1 cell noCPT: 0%; ELG1 DNA repair: inconclusive; HT1080 IDH1KD tx: 10%; TDP1 cell CPT: 1%

What do the screens show for `CCOc1cccc(CN2CCC(n3nccc3NC(=O)CCCc3ccccc3)CC2)c1`?
IL-1B inflam inh: inconclusive; HT1080-NT tox: -23%; TDP1 cell noCPT: inconclusive; ELG1 DNA repair: 6.5µM*; HT1080 IDH1KD tx: inconclusive; TDP1 cell CPT: inconclusive

How did CC(=O)N1c2ccccc2C2(O)N=C(C)SC12 (stereo not drawn) do in these assays?
IL-1B inflam inh: 0; HT1080-NT tox: 10%; TDP1 cell noCPT: inconclusive; ELG1 DNA repair: -3%; HT1080 IDH1KD tx: 7%; TDP1 cell CPT: 16µM*

Results for COc1ccc(C(=O)Nc2ccccc2N2CCCCC2)cc1[N+](=O)[O-] ?
IL-1B inflam inh: 75; HT1080-NT tox: -3%; TDP1 cell noCPT: inconclusive; ELG1 DNA repair: inconclusive; HT1080 IDH1KD tx: -8%; TDP1 cell CPT: inconclusive

Results for Cn1c(=O)n(C)c2cc(CNCc3ccc(F)cc3)ccc21 ?
TDP1 cell noCPT: -24%; TDP1 cell CPT: inconclusive

What do the screens show for `O=C(C[n+]1ccn(-c2ccccc2)c1)c1ccc([N+](=O)[O-])cc1`?
IL-1B inflam inh: 54; HT1080-NT tox: -29%; TDP1 cell noCPT: 16µM*; ELG1 DNA repair: -18%; HT1080 IDH1KD tx: -17%; TDP1 cell CPT: 15µM*

What do the screens show for `Cc1cccc(NC(=O)c2cccc(Cn3cc(Br)c([N+](=O)[O-])n3)c2)c1C`?
IL-1B inflam inh: inconclusive; HT1080-NT tox: -27%; TDP1 cell noCPT: 21µM*; ELG1 DNA repair: inconclusive; HT1080 IDH1KD tx: -11%; TDP1 cell CPT: inconclusive

How did COc1ccc(C(CNC(=O)c2cc3c(s2)CCC(C)C3)N2CCOCC2)cc1 (stereo not drawn) do in these assays?
IL-1B inflam inh: -12; HT1080-NT tox: 0%; TDP1 cell noCPT: inconclusive; ELG1 DNA repair: -17%; HT1080 IDH1KD tx: -11%; TDP1 cell CPT: 23µM*

Results for O=C(Cc1cccs1)Nc1nc(-c2ccc(F)cc2F)cs1 ?
IL-1B inflam inh: -70*; HT1080-NT tox: -15%; TDP1 cell noCPT: inconclusive; ELG1 DNA repair: inconclusive; HT1080 IDH1KD tx: inconclusive; TDP1 cell CPT: 10µM*

What do the screens show for `O=C(Oc1cccc2cccnc12)c1ccc2c(c1)OCCO2`?
IL-1B inflam inh: -5; HT1080-NT tox: 23µM*; TDP1 cell noCPT: 1µM*; ELG1 DNA repair: 10µM*; HT1080 IDH1KD tx: inconclusive; TDP1 cell CPT: 0.65µM*
